# Measured values: PubChem BioAssay AID686979 (National Center for Advancing Translational Sciences (NCATS), 2013)
# The campaign covered roughly 420,000 compounds. About 50,000 (12%) were called active. Where a call stands in place of a potency, no number is given. Not shown: some 26% with an inconclusive outcome. For the sample, actives were picked, then their nearest neighbours and some compounds at random. A number with no mark means an inactive call. Calls follow the shape of the dose curve; as a rule, active = well fitted inhibition curve with a large enough effect; inconclusive = small, poorly fitted or top-dose-only effect; inactive = flat fitted curve, though single readings scatter.
# Assay: qHTS for Inhibitors of human tyrosyl-DNA phosphodiesterase 1 (TDP1): qHTS in cells in presence of CPT; also: nearly all actives have a fitted effect of over 55% in size
# Details: chicken DT40 Tdp1-/-;hTDP1 cells + 20 nM CPT, ATP luminescence, 48 h; series mostly up to 46.2 µM
# Summary of the method: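 Chicken DT40 Tdp1-/- cells complemented with human TDP1, 400 cells/well, exposed to compounds plus 20 nM camptothecin for at least 48 h at 37 C; viability read as ATP content by CellTiter-Glo luminescence.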
# Potency is read from the fitted curve at half-maximal effect.
SMILES,Potency,"activity change, negative = growth inhibition"
CCOc1ccc(S(=O)(=O)NCCC(=O)N2CCCCCCC2)cc1,inactive,
CCCCN(CCCC)CC(O)Cn1c2ccccc2c(=O)c2ccccc21 (stereo not drawn),inactive,
Cc1ccc(SCCC(=O)OCC(=O)Nc2ncc(Cl)cc2Cl)cc1,inactive,
O=C(NCCN1CCCC(O)C1)c1cc(COc2c(F)cccc2F)on1 (stereo not drawn),inactive,
COc1ccc(CCNC(=O)CCCn2c(=O)c3ccccc3n(Cc3ccc(F)cc3Cl)c2=O)cc1OC,inactive,
Cc1ccc(C(CC(=O)O)Nc2nc(N3CCCCC3)nc(N3CCCCC3)n2)cc1 (stereo not drawn),inactive,
CC(C)(C)OC(=O)N1CCC(c2c(C(=O)N3CCN(c4cccc(Cl)c4)CC3)cnn2-c2cccc(Cl)c2)CC1,14.6 µM (active),
O=C(CSc1ncn[nH]1)NCc1ccc2c(c1)OCO2,inactive,
CCCCC(O)C1=C[N+](=O)CC=C1 (stereo not drawn),inactive,
COc1ccc(-c2nnc(SCC(=O)NC3CCCCC3)o2)cc1OC,20.6 µM (active),
Cc1cccc(C(=O)NNC(=O)c2cccc([N+](=O)[O-])c2)c1,inactive,
CC(=O)N1C[C@@H](CO)[C@@H](N(C)C(=O)c2ccco2)C[C@H]1c1ccccc1,inactive,
CC(=O)NC(=S)Nc1ccc(NC(=O)c2cccnc2)cc1,inactive,
O=C(COC(=O)c1ccccc1)Nc1ccccc1Sc1ccccc1,inactive,
COc1ccc(C2Nc3ccc(NC(=O)COC(C)=O)cc3C(=O)N2Cc2ccccc2)cc1COc1ccc(NC(C)=O)cc1 (stereo not drawn),17.8 µM (active),
CCN1C[C@@H]2[C@@H]3C(=O)N(Cc4ccccc4)C(=O)[C@@H]3[C@](C)(C1=O)N2C(=O)c1ccc(C(C)(C)C)cc1,inactive,
O=S(=O)(c1ccccc1)c1nc(-c2ccc(Cl)cc2Cl)oc1N1CCCCC1,14.6 µM (active),
O=C(Nc1ccccc1C(=O)Nc1ccncc1)c1ccc([N+](=O)[O-])cc1,inactive,
Brc1ccc(-c2noc(-c3ccccc3)n2)o1,inactive,
c1ccc(-c2cn3c(n2)CCc2ccc4cccnc4c2-3)cc1,13 µM (active),
CCNC(=O)Nc1ccc(S(=O)(=O)Nc2cnc(C)nc2C)cc1,inactive,
CCN1CCN(C(c2ccc(C)cc2)c2c(O)cc(C)n(Cc3ccco3)c2=O)CC1 (stereo not drawn),inactive,
CCCCn1c(N)c(N(CC)C(=O)c2ccc(N(C)S(=O)(=O)c3ccc(C)cc3)cc2)c(=O)[nH]c1=O,inactive,
COCCNC(=O)c1snc2ccc(Cl)cc12,inactive,
CCOc1ccc(S(=O)(=O)N2CCC(C(=O)OCc3ccc(OC)cc3)CC2)cc1,inactive,
COc1ccccc1C(=O)NCC(=O)OCC(=O)NNC(=O)c1ccc(Br)cc1,inactive,
CN(C)C(=O)[C@@H]1C[C@@H](Sc2nc3ccccc3[nH]2)CN1Cc1ccc(Cl)cc1,,0.0416% [at 9.04 µM]
Oc1ccc(/C=N/Nc2ccc(C(F)(F)F)cn2)cc1O,2.91 µM (active),
